How the values were obtained:
Test in all cases: log2 ratio of Biotin-Ahx-Ub-VS probe labelling (fragment/DMSO); higher = less target engagement (more negative = stronger competition), active = hit call of the paper (q ≤ 0.05, log2 ratio ≤ -1)
Conditions in all cases: compound concentration: 200 uM; treatment time: 3 h
USP42 = target: T1, USP42 (UniProt Q9H9J4)
T1 sequence (whole entry): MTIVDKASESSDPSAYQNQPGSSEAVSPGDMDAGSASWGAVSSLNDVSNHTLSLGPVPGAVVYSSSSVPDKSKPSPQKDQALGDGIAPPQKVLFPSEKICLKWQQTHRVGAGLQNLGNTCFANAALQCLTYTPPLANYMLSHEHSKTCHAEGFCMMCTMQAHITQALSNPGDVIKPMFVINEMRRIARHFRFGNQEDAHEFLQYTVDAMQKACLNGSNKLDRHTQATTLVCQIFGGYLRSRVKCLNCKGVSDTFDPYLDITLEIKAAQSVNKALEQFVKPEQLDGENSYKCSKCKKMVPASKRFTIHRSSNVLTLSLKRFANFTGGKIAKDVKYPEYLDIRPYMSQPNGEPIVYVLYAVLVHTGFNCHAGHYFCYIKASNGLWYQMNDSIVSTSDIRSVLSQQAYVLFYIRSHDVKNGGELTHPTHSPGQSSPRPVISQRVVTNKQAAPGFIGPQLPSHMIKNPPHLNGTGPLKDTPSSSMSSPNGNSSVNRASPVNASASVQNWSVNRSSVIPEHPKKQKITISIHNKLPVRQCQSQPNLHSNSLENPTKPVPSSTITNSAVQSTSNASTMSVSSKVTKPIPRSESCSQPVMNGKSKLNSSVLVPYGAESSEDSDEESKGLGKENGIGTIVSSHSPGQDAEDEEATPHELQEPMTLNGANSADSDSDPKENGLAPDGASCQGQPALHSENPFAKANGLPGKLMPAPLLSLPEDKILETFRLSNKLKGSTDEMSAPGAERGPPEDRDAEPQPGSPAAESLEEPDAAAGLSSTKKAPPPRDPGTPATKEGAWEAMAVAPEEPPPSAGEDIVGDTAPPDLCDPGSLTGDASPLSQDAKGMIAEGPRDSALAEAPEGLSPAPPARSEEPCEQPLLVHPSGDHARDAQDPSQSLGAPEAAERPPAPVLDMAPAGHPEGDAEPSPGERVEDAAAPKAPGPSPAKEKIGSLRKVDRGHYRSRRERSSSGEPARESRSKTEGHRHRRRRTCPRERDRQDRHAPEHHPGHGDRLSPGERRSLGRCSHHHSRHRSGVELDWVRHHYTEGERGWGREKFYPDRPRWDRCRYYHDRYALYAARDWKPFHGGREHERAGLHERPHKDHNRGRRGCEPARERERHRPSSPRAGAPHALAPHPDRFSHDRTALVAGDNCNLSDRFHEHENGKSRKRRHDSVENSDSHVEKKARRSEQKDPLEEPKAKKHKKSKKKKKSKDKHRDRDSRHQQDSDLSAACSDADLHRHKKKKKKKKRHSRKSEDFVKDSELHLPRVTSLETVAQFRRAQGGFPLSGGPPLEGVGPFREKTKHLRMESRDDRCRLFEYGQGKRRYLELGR
How it was run: (§1)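 In triplicate, 495 µg of HEK293T lysate per sample was incubated with fragment at 200 µM or vehicle for 3 h. Biotin-Ahx-Ub-VS was then added to 0.5 µM final for 1 h, and labelled DUBs were captured with NeutrAvidin, digested with LysC and trypsin, and measured by diaPASEF LC-MS/MS. Data are average log2 fragment/vehicle ratios by unpaired t-test from global-median-normalised Spectronaut label-free quantities, restricted to proteins with ≥2 unique peptides.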

USP46 = USP46 (UniProt P62068)
USP46, sequence (P62068 whole entry): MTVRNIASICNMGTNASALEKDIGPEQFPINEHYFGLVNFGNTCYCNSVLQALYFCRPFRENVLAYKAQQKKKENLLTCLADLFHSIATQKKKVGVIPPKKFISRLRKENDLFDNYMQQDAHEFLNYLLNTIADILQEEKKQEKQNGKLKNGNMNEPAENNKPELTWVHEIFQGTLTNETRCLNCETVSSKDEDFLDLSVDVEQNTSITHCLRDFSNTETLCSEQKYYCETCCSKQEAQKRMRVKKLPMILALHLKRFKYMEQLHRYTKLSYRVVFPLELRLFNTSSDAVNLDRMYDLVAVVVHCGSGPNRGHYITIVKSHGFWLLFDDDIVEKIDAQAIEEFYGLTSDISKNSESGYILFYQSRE
How it was run: as §1

USP47 = target: T2, USP47 (UniProt Q96K76)
T2 sequence (whole entry): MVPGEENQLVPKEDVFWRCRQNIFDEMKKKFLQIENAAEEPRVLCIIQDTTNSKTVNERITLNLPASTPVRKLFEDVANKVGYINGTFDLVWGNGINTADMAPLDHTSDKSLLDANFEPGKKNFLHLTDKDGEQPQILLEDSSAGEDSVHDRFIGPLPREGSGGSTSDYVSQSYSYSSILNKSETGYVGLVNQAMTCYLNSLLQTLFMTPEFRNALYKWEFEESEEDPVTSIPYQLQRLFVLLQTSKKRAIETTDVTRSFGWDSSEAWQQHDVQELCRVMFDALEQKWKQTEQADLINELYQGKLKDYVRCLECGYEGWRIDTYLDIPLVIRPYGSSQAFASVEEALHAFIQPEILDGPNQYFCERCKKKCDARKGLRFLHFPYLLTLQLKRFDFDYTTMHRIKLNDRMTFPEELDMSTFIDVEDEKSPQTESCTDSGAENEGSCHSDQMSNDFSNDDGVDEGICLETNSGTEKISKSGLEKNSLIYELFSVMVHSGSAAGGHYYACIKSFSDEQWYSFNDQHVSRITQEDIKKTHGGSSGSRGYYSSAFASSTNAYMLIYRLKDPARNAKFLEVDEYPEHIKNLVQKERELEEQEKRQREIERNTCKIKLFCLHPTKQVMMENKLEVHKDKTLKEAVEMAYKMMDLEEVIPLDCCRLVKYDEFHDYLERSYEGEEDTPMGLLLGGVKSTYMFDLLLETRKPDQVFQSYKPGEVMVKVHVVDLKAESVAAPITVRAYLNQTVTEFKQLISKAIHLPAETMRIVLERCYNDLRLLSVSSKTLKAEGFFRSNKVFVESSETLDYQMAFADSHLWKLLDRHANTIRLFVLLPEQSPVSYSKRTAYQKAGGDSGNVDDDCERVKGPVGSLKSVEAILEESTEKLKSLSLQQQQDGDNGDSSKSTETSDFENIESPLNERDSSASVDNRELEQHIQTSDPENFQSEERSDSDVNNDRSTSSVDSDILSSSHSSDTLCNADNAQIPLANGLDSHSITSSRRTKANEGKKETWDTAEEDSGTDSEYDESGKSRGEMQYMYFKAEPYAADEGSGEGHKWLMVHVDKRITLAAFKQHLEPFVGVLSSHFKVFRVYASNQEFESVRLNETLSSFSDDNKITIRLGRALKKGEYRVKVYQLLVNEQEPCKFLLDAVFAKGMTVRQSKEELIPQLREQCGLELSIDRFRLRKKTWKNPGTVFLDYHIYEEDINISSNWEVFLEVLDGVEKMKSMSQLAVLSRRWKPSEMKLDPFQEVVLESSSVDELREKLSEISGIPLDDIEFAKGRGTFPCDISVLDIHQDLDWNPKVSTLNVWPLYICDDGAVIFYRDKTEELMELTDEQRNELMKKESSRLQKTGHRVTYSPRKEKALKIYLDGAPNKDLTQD
How it was run: as §1

USP48 = target: T3, USP48 (UniProt Q86UV5)
T3 sequence (whole entry): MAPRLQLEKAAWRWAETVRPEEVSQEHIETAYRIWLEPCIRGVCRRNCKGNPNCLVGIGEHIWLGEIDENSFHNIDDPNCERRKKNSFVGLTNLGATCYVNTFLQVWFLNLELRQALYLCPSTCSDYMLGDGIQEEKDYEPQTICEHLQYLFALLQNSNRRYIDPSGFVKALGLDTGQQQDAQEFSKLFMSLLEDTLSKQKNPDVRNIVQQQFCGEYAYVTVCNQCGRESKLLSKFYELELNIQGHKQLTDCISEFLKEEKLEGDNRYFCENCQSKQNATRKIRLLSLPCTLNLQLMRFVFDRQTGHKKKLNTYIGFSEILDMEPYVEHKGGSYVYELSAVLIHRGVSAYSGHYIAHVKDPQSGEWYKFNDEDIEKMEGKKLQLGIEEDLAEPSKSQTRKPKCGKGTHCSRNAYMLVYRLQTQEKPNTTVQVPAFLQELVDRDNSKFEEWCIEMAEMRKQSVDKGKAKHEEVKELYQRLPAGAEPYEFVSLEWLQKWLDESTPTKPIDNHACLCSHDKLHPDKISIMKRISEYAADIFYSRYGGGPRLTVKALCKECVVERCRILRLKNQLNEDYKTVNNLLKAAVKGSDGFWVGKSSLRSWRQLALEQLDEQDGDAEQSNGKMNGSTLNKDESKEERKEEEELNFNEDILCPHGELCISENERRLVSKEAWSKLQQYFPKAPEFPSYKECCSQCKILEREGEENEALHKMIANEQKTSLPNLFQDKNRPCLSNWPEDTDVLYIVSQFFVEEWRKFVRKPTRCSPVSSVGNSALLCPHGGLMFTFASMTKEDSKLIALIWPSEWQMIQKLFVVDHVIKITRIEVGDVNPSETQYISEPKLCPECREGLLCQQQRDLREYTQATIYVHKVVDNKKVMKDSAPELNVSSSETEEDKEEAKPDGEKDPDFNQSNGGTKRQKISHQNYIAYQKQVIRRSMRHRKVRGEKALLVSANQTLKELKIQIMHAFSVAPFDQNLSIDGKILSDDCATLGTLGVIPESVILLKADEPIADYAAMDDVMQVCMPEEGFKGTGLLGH
How it was run: as §1

USP5 = target: T4, USP5 (UniProt P45974)
T4 sequence (whole entry): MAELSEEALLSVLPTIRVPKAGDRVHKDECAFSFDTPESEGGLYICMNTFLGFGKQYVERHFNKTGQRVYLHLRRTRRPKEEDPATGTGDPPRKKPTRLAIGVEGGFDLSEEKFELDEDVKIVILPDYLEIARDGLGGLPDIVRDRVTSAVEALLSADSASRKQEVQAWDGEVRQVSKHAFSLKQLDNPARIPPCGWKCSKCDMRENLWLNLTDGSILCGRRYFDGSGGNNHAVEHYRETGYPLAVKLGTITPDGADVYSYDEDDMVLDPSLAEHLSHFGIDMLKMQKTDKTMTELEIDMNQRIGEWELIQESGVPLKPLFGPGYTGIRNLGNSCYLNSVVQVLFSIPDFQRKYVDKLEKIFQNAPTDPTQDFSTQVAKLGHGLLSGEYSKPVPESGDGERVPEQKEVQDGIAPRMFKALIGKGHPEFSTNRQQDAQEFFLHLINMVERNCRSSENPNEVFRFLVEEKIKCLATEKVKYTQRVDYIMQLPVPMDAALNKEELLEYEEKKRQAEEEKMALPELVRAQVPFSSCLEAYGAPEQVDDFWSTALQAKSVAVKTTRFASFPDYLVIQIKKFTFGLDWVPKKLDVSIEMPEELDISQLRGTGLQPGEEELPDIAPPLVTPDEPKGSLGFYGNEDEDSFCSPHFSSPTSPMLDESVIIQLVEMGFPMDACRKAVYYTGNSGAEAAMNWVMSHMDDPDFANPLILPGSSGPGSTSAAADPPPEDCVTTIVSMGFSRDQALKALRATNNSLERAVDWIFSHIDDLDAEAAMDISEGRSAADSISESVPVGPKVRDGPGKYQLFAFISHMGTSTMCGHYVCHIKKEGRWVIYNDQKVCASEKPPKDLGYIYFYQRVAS
How it was run: as §1

USP54 = USP54 (UniProt Q70EL1)
How it was run: as §1

USP7 = USP7 (UniProt Q93009)
USP7, sequence (Q93009 whole entry, looked up): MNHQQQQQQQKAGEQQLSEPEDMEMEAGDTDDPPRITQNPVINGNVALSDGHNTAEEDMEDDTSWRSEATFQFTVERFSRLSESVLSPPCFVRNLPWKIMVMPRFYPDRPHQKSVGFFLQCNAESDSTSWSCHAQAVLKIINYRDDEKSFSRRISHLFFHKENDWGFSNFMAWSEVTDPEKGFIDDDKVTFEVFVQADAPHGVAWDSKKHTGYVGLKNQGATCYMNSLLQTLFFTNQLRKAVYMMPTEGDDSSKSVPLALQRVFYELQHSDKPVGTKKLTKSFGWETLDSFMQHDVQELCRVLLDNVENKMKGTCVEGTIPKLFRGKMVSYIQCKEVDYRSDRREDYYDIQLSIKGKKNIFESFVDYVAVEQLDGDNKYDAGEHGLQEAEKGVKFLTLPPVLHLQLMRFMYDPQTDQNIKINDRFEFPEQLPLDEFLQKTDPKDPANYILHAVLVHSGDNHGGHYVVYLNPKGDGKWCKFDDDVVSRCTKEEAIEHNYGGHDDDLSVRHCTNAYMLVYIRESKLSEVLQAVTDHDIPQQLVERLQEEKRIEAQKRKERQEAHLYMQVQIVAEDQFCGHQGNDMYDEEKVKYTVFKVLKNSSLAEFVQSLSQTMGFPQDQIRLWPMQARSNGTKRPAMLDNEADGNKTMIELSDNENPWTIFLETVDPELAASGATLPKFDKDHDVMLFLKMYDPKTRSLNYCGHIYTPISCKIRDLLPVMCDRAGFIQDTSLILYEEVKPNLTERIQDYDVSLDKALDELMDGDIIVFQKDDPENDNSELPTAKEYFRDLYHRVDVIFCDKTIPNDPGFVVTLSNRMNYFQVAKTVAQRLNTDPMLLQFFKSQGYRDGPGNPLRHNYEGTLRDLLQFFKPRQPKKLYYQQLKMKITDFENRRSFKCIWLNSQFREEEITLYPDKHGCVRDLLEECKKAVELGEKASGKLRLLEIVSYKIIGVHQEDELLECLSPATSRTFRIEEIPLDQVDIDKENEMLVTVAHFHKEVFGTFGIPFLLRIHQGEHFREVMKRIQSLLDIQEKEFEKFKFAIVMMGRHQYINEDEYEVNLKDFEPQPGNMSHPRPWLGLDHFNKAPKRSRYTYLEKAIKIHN
How it was run: as §1

USP8 = target: T5, USP8 (UniProt P40818)
T5 sequence (whole entry): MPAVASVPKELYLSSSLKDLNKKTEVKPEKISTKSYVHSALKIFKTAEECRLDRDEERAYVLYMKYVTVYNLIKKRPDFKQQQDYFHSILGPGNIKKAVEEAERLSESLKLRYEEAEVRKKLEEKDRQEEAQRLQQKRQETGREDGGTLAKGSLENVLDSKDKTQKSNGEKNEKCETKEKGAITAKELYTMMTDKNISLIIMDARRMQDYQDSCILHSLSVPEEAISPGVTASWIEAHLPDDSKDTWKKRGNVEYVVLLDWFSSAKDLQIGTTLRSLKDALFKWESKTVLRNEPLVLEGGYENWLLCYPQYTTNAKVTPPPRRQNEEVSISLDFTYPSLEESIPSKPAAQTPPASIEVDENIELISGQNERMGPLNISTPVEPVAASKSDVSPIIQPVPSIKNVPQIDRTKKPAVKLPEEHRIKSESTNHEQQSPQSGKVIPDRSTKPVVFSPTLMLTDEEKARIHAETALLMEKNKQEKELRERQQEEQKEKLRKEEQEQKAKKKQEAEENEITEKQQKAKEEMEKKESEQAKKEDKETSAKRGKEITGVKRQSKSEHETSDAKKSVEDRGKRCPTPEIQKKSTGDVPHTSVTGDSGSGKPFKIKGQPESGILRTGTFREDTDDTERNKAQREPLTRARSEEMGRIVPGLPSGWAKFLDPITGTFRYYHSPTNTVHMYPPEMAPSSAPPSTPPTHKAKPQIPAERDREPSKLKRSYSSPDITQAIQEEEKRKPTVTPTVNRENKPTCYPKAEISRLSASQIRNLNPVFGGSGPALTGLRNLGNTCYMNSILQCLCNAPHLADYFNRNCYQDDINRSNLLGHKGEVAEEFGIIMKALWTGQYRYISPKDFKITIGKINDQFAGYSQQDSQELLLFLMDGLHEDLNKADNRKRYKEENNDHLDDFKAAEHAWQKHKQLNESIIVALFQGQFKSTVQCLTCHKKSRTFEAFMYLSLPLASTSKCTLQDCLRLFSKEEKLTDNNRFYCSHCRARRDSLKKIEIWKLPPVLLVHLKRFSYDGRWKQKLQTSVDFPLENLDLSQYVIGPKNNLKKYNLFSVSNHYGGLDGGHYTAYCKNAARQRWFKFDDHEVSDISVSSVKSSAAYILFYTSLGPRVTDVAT
How it was run: as §1

USP9X = USP9X (UniProt Q93008)
USP9X, sequence (Q93008 whole entry): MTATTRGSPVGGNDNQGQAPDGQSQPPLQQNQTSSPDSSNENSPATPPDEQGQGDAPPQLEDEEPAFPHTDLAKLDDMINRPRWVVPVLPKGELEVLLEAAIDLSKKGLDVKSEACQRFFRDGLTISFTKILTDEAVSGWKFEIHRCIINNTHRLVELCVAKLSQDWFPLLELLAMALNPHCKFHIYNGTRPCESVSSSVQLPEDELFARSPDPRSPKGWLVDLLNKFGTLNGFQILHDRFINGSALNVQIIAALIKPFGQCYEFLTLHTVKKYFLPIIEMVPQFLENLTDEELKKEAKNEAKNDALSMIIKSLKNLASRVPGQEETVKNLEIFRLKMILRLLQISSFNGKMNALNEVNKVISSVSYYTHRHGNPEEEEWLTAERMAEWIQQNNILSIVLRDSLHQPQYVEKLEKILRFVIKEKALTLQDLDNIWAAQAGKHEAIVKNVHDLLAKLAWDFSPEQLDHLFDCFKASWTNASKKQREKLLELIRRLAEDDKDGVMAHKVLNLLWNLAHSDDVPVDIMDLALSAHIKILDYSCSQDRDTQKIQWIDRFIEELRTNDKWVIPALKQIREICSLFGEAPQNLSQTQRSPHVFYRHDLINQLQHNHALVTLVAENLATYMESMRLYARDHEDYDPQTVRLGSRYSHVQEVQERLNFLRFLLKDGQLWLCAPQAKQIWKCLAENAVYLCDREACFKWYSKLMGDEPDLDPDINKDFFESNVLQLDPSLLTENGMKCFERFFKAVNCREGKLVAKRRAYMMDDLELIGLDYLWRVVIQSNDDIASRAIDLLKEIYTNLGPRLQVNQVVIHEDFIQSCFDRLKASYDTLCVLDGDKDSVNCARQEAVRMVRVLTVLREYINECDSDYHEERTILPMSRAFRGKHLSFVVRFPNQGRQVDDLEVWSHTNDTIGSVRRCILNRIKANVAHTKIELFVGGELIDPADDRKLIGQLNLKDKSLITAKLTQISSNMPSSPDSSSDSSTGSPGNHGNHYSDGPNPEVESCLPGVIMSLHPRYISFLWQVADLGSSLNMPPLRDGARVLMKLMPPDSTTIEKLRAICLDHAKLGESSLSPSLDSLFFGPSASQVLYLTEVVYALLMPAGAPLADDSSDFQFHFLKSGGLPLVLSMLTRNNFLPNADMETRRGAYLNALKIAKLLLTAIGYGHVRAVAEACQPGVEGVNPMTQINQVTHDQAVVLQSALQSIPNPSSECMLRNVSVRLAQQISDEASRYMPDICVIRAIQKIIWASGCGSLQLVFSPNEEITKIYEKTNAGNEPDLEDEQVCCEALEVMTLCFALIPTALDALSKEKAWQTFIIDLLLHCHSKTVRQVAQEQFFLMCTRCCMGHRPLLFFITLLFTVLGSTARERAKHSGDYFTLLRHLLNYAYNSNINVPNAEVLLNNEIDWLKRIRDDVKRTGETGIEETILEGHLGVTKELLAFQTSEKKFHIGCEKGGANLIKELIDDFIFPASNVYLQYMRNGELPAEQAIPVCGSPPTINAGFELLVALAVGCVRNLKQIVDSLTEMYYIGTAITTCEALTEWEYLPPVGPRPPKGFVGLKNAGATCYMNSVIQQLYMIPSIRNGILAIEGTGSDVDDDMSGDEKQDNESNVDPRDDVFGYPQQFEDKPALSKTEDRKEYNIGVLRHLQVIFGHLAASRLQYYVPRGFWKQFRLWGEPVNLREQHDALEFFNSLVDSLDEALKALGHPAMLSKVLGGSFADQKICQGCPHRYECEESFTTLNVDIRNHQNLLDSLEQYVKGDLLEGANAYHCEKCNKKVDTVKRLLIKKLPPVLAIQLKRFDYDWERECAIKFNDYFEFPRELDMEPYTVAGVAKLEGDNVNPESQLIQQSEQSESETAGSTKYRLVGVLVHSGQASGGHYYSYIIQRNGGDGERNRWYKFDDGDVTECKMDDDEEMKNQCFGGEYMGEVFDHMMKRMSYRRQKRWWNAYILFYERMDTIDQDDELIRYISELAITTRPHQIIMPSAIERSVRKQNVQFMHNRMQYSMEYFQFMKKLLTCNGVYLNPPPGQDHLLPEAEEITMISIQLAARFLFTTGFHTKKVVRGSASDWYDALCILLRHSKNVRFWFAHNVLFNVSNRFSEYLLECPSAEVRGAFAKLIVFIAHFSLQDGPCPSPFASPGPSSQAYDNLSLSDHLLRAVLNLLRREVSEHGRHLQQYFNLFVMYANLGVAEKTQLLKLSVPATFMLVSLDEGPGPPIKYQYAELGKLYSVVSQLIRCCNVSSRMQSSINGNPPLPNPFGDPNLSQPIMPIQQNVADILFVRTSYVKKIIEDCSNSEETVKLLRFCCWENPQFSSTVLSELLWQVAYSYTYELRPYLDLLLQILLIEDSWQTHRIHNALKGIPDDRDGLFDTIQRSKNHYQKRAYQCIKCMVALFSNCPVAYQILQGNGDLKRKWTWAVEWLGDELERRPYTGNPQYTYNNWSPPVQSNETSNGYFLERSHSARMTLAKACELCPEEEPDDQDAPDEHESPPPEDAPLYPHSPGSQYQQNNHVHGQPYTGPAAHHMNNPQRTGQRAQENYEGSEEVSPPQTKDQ
How it was run: as §1

UniProt O00487 = target: UniProt O00487
UniProt O00487, sequence (O00487 whole entry): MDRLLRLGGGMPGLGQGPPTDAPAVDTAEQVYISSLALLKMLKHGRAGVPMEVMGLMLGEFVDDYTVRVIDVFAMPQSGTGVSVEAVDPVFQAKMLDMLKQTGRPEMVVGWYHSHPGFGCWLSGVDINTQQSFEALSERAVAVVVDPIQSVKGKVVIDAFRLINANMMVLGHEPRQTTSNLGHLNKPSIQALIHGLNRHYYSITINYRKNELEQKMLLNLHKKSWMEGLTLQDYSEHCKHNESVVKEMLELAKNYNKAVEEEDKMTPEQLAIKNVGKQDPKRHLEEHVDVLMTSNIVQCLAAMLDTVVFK
How it was run: as §1

Measured: log2 ratio of Biotin-Ahx-Ub-VS probe labelling

CC(NC(=O)CCl)c1cccc(Cl)c1 (stereo not given)
inactive: USP42 -0.459 | USP46 -0.115 | USP47 -0.252 | USP48 -0.283 | USP5 0.0893 | USP54 0.882 | USP7 -0.385 | USP8 -0.413 | USP9X -0.388 | UniProt O00487 -0.18

From the supplement of paper PMC11732987, “Enantioselective OTUD7B fragment discovery through chemoproteomics screening and high-throughput optimisation” (Communications Chemistry, 2025)
